Six compounds from ChEMBL document CHEMBL2218924, “A broad activity screen in support of a chemogenomic map for kinase signalling research and drug discovery” (Biochem J, 2013) can be followed below.

In assay [1] the target is T1, Serine/threonine-protein kinase BRSK1 (Homo sapiens) (UniProt Q8TDC3).
T1 sequence (whole entry): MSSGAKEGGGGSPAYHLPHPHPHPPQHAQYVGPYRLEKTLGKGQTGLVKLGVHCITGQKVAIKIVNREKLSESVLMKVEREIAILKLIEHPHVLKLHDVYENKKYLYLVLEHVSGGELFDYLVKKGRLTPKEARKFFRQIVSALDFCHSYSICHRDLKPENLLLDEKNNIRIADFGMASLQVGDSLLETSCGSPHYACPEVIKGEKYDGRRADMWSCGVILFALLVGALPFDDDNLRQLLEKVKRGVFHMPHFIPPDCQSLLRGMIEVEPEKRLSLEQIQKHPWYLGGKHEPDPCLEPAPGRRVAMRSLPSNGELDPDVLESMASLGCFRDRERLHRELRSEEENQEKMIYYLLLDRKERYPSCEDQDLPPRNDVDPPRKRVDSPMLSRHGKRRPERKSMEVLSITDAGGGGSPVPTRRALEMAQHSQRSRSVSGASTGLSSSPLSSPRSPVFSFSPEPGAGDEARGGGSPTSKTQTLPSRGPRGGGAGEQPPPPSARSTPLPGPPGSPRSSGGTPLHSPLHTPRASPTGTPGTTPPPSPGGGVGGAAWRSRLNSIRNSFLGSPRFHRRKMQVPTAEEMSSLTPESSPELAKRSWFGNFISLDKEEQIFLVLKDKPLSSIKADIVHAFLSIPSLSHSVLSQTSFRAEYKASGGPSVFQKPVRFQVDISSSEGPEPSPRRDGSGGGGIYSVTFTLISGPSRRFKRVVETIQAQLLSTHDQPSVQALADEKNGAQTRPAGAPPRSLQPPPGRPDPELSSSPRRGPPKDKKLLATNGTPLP
The note with it: at 1 µM.

For assay [2], the target named is T1, Serine/threonine-protein kinase BRSK1 (Homo sapiens). The note with it: at 10 µM.
Assay [3] has as its target T2, Serine/threonine-protein kinase BRSK2 (Homo sapiens) (UniProt Q8IWQ3).
T2 sequence (whole entry): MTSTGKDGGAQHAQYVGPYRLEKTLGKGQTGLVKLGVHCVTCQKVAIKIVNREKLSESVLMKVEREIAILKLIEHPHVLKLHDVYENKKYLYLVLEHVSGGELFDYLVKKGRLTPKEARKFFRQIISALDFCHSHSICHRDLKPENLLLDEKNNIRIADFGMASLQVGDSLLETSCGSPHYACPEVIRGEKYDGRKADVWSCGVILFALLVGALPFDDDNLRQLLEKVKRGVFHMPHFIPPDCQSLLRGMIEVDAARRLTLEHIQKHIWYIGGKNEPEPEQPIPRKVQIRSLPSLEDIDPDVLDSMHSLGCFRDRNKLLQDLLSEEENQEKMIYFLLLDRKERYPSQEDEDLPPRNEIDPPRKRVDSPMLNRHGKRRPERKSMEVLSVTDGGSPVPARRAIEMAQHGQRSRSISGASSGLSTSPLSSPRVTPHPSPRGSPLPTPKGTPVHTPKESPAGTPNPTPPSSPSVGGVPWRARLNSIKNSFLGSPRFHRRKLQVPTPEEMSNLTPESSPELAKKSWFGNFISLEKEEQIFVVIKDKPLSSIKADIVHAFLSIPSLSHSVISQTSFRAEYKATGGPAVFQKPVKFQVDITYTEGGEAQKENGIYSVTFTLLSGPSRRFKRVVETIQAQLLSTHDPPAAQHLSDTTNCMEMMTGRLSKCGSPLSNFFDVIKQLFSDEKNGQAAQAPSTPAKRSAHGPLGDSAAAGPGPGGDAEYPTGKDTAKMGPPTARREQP
As to conditions: at 1 µM.

Assay [4] has as its target T2, Serine/threonine-protein kinase BRSK2 (Homo sapiens). The note with it: at 10 µM.
The target of assay [5] is T3, Cyclin-dependent kinase 1/cyclin B1 (Homo sapiens) (UniProt P06493+P14635). The note with it: at 1 µM.
T3 sequence (P06493 whole entry, looked up): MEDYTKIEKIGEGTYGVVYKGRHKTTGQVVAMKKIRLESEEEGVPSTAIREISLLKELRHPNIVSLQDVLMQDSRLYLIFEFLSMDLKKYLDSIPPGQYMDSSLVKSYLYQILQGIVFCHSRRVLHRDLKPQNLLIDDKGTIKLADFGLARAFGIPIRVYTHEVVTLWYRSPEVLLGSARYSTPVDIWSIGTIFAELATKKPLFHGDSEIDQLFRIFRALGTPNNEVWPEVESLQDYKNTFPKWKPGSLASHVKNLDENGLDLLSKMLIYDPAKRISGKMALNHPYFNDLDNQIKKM
T3 sequence (P14635 whole entry, looked up): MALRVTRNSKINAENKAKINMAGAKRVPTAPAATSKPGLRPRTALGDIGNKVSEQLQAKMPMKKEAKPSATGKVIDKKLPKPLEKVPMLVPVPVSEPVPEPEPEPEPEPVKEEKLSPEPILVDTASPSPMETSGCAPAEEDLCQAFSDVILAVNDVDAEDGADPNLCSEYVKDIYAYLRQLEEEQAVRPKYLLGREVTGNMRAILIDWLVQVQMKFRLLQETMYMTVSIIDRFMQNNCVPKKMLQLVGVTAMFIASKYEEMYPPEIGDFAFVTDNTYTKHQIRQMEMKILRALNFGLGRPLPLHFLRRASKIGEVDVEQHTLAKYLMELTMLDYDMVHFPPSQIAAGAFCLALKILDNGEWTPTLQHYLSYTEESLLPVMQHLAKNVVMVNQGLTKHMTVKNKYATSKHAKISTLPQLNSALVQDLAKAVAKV
The target of assay [6] is T3, Cyclin-dependent kinase 1/cyclin B1 (Homo sapiens). The note with it: at 10 µM.
Assay [7] concerns the target T4, Cyclin-dependent kinase 2/cyclin A (Homo sapiens) (UniProt P24941+P20248+P78396). The note with it: at 1 µM.
The target in assay [8] is T4, Cyclin-dependent kinase 2/cyclin A (Homo sapiens). The note with it: at 10 µM.
The target in assay [9] is T5, Cyclin-dependent kinase 2/cyclin E (Homo sapiens) (UniProt P24864+P24941+O96020). The note with it: at 1 µM.
In assay [10] the target is T5, Cyclin-dependent kinase 2/cyclin E (Homo sapiens). As to conditions: at 10 µM.
The target in assay [11] is T6, CDK3/cyclin E (Homo sapiens) (UniProt P24864+O96020+Q00526). The note with it: at 1 µM.
T6 sequence (O96020 whole entry, looked up): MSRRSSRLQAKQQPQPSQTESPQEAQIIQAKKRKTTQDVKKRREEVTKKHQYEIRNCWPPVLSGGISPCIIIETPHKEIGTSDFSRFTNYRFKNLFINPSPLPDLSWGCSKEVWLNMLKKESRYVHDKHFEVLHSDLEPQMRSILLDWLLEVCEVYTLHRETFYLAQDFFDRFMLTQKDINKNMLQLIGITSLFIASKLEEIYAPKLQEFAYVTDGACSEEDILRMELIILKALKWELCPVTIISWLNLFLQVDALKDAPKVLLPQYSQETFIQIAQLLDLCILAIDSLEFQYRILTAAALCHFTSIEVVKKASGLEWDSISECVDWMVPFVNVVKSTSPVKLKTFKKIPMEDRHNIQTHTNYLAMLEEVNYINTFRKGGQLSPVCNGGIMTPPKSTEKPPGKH
T6 sequence (P24864 whole entry, looked up): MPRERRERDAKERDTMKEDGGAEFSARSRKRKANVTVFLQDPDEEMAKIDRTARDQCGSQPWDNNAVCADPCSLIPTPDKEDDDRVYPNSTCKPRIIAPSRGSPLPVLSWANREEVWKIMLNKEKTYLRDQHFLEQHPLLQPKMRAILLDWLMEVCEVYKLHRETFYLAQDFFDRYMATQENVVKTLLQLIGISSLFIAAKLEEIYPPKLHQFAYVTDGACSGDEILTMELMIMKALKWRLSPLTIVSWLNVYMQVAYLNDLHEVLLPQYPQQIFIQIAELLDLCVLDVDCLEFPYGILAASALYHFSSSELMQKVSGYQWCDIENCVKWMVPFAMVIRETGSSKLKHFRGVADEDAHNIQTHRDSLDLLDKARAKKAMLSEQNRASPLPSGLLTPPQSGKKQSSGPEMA
T6 sequence (Q00526 whole entry, looked up): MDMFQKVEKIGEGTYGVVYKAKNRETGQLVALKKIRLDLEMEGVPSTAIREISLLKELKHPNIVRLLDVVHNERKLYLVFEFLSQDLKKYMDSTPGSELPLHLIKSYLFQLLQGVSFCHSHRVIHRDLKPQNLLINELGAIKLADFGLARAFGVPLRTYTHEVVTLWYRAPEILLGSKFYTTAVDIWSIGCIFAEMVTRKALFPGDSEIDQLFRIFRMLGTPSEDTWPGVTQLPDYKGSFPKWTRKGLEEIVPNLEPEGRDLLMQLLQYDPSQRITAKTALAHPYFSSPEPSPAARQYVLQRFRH
Assay [12] has as its target T6, CDK3/cyclin E (Homo sapiens). As to conditions: at 10 µM.
The target of assay [13] is T7, Cyclin-dependent kinase 5/CDK5 activator 1 (Homo sapiens) (UniProt Q00535+Q15078). The note with it: at 1 µM.
T7 sequence (Q00535 whole entry): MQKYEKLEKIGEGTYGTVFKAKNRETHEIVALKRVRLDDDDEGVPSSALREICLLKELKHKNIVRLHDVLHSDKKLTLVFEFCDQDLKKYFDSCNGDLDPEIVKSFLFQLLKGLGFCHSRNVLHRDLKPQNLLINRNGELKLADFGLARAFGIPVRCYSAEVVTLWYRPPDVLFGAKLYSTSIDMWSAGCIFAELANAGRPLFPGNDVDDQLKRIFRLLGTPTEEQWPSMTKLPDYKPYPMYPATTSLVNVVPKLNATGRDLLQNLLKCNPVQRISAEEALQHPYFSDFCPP
T7 sequence (Q15078 99-307 partner limits assumed): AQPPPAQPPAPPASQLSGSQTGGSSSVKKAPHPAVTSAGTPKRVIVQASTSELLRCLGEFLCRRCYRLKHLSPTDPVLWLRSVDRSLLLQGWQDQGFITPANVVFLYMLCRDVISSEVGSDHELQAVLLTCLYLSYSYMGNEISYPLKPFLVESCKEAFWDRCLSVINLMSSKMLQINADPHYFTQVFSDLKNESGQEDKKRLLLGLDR
Assay [14] concerns the target T7, Cyclin-dependent kinase 5/CDK5 activator 1 (Homo sapiens). The note with it: at 10 µM.
For assay [15] the target is unchanged. As to conditions: at 1 µM. The source holds these as a separate data set.
The target is the same in assay [16]. As to conditions: at 10 µM. This is another data set of the same source.
The target of assay [17] is T8, CDK6/cyclin D3 (Homo sapiens) (UniProt P30281+Q00534). The note with it: at 1 µM.
Assay [18] concerns the target T8, CDK6/cyclin D3 (Homo sapiens). The note with it: at 10 µM.
Assay [19] concerns the target T9, Cyclin-dependent kinase 7/ cyclin H (Homo sapiens) (UniProt P51946+P50613). The note with it: at 1 µM.
Assay [20] concerns the target T9, Cyclin-dependent kinase 7/ cyclin H (Homo sapiens). The note with it: at 10 µM.

Regarding `Cc1nc(-c2ccccc2)c(-c2ccncc2)o1`, the residual activity in assay [1] was 103%; in assay [2], 85%; in assay [3] it was 120%; in assay [4] it was 96%; in assay [5], 104%; in assay [6], 92%. Further, the residual activity in [7] amounted to 97%; in assay [8] it was 92%; in assay [9], 104%; in [10], 95%; in assay [11], 92%; in assay [12], 91%. Moreover, the residual activity in [13] is 96%; in assay [14] it was 94%; in assay [15], 129%; in assay [16] it was 93%; in assay [17], 110%; in assay [18], 86%. Also, the residual activity came out at 105% in [19] and 96% in assay [20].
`CC(C)n1cnc2c(NCc3ccccc3)nc(NCCCO)nc21`: the residual activity in assay [1] turned out to be 105%; in [2], 100%; in assay [3], 110%; in [4], 99%; in assay [5], 90%; in [6], 55%. The residual activity in assay [7] was determined as 58%; in assay [8], 11%; in [9], 39%; in assay [10] it was 8%; in assay [11], 71%; in assay [12], 23%. For the same compound, the residual activity in assay [13] was determined as 40%; in assay [14] it was 8%; in assay [15] it was 53%; in [16], 8%; in [17], 94%; in assay [18], 86%. Besides, the residual activity in assay [19] is 62%; in assay [20], 12%.
Regarding `Oc1ccc(Nc2nc(-c3ccc(Cl)cc3)cs2)cc1`, the residual activity came to 81% in assay [1]; 90% in assay [2]; 125% in [3]; 126% in assay [4]; 111% in assay [5]; 84% in [6]. Further, the residual activity in assay [7] worked out at 101%; in [8], 78%; in assay [9] it was 100%; in [10], 93%; in [11], 108%; in assay [12], 80%. In addition, the residual activity in assay [13] turned out to be 102%; in assay [14], 90%; in [15], 120%; in assay [16] it was 98%; in [17], 112%; in [18], 101%. The residual activity in [19] was determined as 106%; in assay [20] it was 89%.
Take `O=C1NC(=O)c2c1c1c3ccccc3[nH]c1c1[nH]c3cc(Br)ccc3c21`: the residual activity in assay [1] was 82%; in assay [2], 55%; in assay [3], 69%; in [4], 32%; in [5], 92%; in assay [6] it was 74%. Also, the residual activity is 84% in assay [7]; 82% in assay [8]; 63% in assay [9]; 67% in assay [10]; 88% in assay [11]; 77% in assay [12]. Moreover, the residual activity in [13] stood at 55%; in assay [14] it was 62%; in [15], 83%; in assay [16], 68%; in assay [17], 87%; in assay [18] it was 58%. Besides, the figures for the residual activity in assay [19] and in [20] were 99% and 94%, respectively.
Consider `Cn1nc2c3c(cccc31)C(=O)c1ccccc1-2`, for which the residual activity in assay [1] is 83%; in assay [2], 68%; in assay [3], 101%; in assay [4], 61%; in [5], 101%; in assay [6], 86%. Moreover, the residual activity is 80% in [7]; 84% in [8]; 87% in [9]; 82% in [10]; 89% in [11]; 72% in [12]. Besides, the residual activity in assay [13] was 83%; in assay [14], 93%; in [15], 97%; in assay [16], 80%; in assay [17], 92%; in assay [18] it was 76%. Further, the figures for the residual activity in [19] and in [20] were 91% and 73%, respectively.
For the compound `Nc1nc(Nc2ccc(S(N)(=O)=O)cc2)nn1C(=S)Nc1c(F)cccc1F`, the residual activity in assay [1] is 0%; in [2], 0%; in assay [3] it was 0%; in assay [4], 1%; in [5] it was 0%; in [6], -1%. Further, the residual activity in assay [7] is -2%; in assay [8], -1%; in assay [9], -1%; in assay [10] it was -2%; in assay [11] it was -2%; in assay [12], 0%. The residual activity is -2% in assay [13]; -1% in [14]; -2% in assay [15]; -1% in [16]; 19% in assay [17]; 3% in assay [18]. In addition, the figures for the residual activity in assay [19] and in assay [20] were 2% and -2%, respectively.
